From PubChem BioAssay (Tox21)
Results filed as inconclusive are left out. Calls of active or inactive are those of the source. Unless noted, the call rests on the fitted dose curve.

Key:
[1] = Nuclear factor erythroid 2-related factor 2/antioxidant responsive element (Nrf2/ARE) small molecule agonists: qHTS cell viability counter screen in human keratinocytes (AID 1919968; active means well fitted curve in the direction sought with a large enough effect in the repeat runs; an effect the other way counts as inactive or inconclusive; further: nearly all actives have a fitted effect of over 55% in size)
Procedure, shortened: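 Seed 1,500 KeratinoSens cells per well, then incubate 5 h at 37 C/5% CO2. Add compounds in DMSO and incubate 23 h. Add CellTiter-Fluor, wait 1 h and read fluorescence.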

[2] = G protein-coupled receptor (GPCR) small molecule agonists, calcium flux assay: HEK293 wild type cell line counter screen (AID 1920065)
Procedure, shortened: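 Counter-screen of the Tox21 10K library for non-specific calcium release: dye-loaded cells received compounds in DMSO and were monitored by kinetic fluorescence (480/540 nm, 3 min). Fifteen concentrations, run in triplicate.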

[3] = p53 small molecule agonists, cell-based qHTS assay with human liver microsomes (AID 1963577);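 further: p53 response element beta-lactamase reporter cells with liver microsomes plus NADPH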
Procedure, shortened: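 16 h, 37 C exposure of p53RE-bla cells to compounds with human liver microsomes and NADPH (0.5 mg/mL final each); detection via LiveBLAzer mixture, 2 h dark at room temperature.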

[4] = p53 small molecule agonists, cell-based qHTS assay with rat liver microsomes (AID 1963578)
Procedure, shortened: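 With rat liver microsomes and NADPH present (0.5 mg/mL final each), p53RE-bla cells are treated with compound for 16 h at 37 C. LiveBLAzer detection mixture is then applied for 2 h at room temperature in the dark.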

[5] = p53 small molecule agonists, cell-based qHTS assay with human liver microsomes: qHTS cell viability counter screen (AID 1963579); further: nearly all actives have a fitted effect of over 45% in size
Procedure, shortened: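 In this multiplexed counter screen, the reporter plates were subsequently treated with CellTiter-Glo so that cell viability, reflected by luminescence, could be recorded for p53RE-bla cells dosed 16 h with compounds under microsomal activation (HLM and NADPH).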

[6] = p53 small molecule agonists, cell-based qHTS assay with rat liver microsomes: qHTS cell viability counter screen (AID 1963580); further: nearly all actives have a fitted effect of over 45% in size
Procedure, shortened: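 In HCT-116 cells carrying a p53 response element-bla reporter, compounds were metabolically activated in situ by rat liver microsomes with NADPH over 16 h. Cell ATP content then served as the cytotoxicity measure.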

[7] = p53 small molecule agonists, cell-based qHTS assay: qHTS cell viability counter screen (AID 1963581); further: nearly all actives have a fitted effect of over 45% in size
Procedure, shortened: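 Cells: HCT-116 with p53 response element-driven beta-lactamase. Treatment: 16 h, 37 C, compounds in DMSO. Read: CellTiter-Glo luminescence after 30 min RT.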

[8] = p53 small molecule agonists, cell-based qHTS assay (AID 1963582; active means well fitted activation curve with a large enough effect in the signal ratio in the repeat runs, not every such curve was filed as active; the % refers to the signal ratio)
Procedure, shortened: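 Quantitative HTS in p53RE-bla cells: after a 5 h settling period, compounds delivered in DMSO were left on cells for 16 h at 37 C, and reporter induction was measured as fluorescence following 2 h substrate loading.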

[9] = target: 5-hydroxytryptamine receptor 2A (Homo sapiens) (UniProt P28223); assay: 5-hydroxytryptamine receptor 2A (HTR2A) small molecule antagonists, cell-based qHTS assay (AID 1963586); further: nearly all actives have a fitted effect of over 45% in size
Sequence of 5-hydroxytryptamine receptor 2A (Homo sapiens) (P28223 whole entry, looked up): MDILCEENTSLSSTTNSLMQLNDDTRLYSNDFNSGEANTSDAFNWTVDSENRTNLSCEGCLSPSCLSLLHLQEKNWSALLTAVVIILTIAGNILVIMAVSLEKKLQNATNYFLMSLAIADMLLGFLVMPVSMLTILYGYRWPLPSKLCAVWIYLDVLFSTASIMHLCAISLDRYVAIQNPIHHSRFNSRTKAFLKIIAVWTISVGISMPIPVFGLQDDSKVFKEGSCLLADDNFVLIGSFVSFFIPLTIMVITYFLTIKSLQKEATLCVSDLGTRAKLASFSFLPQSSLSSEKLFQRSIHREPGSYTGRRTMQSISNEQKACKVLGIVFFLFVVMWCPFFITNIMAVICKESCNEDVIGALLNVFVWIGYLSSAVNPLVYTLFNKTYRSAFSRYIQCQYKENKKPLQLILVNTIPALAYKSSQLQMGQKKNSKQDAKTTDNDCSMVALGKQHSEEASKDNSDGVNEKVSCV
Procedure, shortened: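 Antagonist-mode intracellular calcium assay: DOI (4 nM) added after 5 min compound pre-incubation at room temperature to dye-loaded HTR2A-CHO cells. Fluorescence followed for 3 min, sampled every second.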

[10] = target: 5-hydroxytryptamine receptor 2A (Homo sapiens) (UniProt P28223); assay: 5-hydroxytryptamine receptor 2A (HTR2A) small molecule agonists, cell-based qHTS assay (AID 1963587); further: nearly all actives have a fitted effect of over 30% in size
Procedure, shortened: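 HTR2A-CHO cells, plated 18 h at 37 C/5% CO2, dye-loaded 1 h at 37 C; compounds in DMSO added by pin tool (agonist mode). Intracellular calcium flux read as kinetic fluorescence on FDSS over 2 min at 1 s intervals.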

[11] = target: Muscarinic acetylcholine receptor M1 (Homo sapiens) (UniProt P11229); assay: Cholinergic receptor muscarinic 1 (CHRM1) small molecule antagonists, cell-based qHTS assay (AID 1963588); further: nearly all actives have a fitted effect of over 40% in size
Sequence of Muscarinic acetylcholine receptor M1 (Homo sapiens) (P11229 whole entry, looked up): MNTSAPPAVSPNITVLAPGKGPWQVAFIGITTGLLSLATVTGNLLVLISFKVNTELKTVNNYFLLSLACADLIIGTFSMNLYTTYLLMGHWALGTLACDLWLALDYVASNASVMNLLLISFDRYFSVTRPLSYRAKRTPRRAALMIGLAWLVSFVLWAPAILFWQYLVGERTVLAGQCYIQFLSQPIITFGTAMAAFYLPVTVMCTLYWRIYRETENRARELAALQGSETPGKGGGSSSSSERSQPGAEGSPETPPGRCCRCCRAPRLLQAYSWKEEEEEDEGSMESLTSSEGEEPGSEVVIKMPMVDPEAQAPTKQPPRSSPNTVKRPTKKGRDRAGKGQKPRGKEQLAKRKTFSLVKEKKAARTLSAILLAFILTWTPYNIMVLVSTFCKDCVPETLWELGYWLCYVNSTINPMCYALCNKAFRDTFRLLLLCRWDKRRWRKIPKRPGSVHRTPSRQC
Procedure, shortened: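 CHRM1-CHO calcium-flux assay, antagonist mode. Cells were seeded 18 h, dye-loaded 1 h at 37 C and given compound for 5 min at RT, then acetylcholine was added at 50nM. FDSS fluorescence was read 3 min; 15 concentrations, three runs.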

[12] = cAMP Responsive Elements (CRE) small molecule agonists, cell-based qHTS assay (AID 1963590)
Procedure, shortened: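 Agonist mode qHTS in CRE-bla HEK 293T cells: compounds dosed from DMSO for 3 h at 37 C/5% CO2, followed by LiveBLAzer B/G FRET substrate for 2 h at room temperature.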

[13] = cAMP Responsive Elements (CRE) small molecule antagonists, cell-based qHTS assay (AID 1963591; active means well fitted inhibition curve with a large enough effect in the signal ratio in the repeat runs, not every such curve was filed as active; the % refers to the signal ratio)
Procedure, shortened: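 Antagonist mode: test compounds are co-incubated with the adenylyl cyclase activator NKH477 (0.25 uM final) on CRE-bla HEK293T cells for 3 h at 37 °C, followed by LiveBLAzer substrate loading.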

[14] = target: Beta-2 adrenergic receptor (Homo sapiens) (UniProt P07550); assay: Adrenergic beta2 receptor (ADRB2) small molecule antagonists, cell-based qHTS assay (AID 1963592); further: series mostly up to about 92 µM; nearly all actives have a fitted effect of over 50% in size
Sequence of Beta-2 adrenergic receptor (Homo sapiens) (P07550 whole entry, looked up): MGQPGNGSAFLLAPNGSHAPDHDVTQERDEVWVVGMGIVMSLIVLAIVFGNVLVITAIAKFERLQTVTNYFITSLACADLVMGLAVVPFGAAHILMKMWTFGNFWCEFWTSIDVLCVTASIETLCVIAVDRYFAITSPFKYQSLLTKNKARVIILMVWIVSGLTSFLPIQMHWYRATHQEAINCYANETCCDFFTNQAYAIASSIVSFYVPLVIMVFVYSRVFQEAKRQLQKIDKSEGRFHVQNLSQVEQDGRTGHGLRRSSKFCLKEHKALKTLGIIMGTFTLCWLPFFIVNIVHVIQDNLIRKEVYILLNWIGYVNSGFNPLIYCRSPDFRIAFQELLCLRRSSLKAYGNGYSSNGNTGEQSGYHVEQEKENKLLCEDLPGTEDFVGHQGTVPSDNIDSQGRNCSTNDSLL
Procedure, shortened: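 Cells (CHO, stable ADRB2 overexpression) incubated 18-20hr at 37C; compounds added from DMSO; agonist mix (1nM isoproterenol, 100uM IBMX, 25uM Ro-20-1724) added; 0.5hr RT; d2-cAMP and anti-cAMP-cryptate added; 1hr RT; 665/615 nm read.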

[15] = target: Beta-2 adrenergic receptor (Homo sapiens) (UniProt P07550); assay: Adrenergic beta2 receptor (ADRB2) small molecule agonists, cell-based qHTS assay (AID 1963593);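 further: CHO cells stably overexpressing human ADRB2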
Procedure, shortened: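 CHO cells stably over-expressing ADRB2 were plated overnight at 37C, then dosed with compounds plus a stimulation mix containing 100uM IBMX and 25uM Ro-20-1724 for 0.5hr at room temperature. cAMP was measured by HTRF competition, 1hr.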

[16] = target: D(2) dopamine receptor (Homo sapiens) (UniProt P14416); assay: Dopamine D2 receptor (DRD2) small molecule agonists, cell-based qHTS assay (AID 1963594); further: nearly all actives have a fitted effect of over 35% in size
Sequence of D(2) dopamine receptor (Homo sapiens) (P14416 whole entry, looked up): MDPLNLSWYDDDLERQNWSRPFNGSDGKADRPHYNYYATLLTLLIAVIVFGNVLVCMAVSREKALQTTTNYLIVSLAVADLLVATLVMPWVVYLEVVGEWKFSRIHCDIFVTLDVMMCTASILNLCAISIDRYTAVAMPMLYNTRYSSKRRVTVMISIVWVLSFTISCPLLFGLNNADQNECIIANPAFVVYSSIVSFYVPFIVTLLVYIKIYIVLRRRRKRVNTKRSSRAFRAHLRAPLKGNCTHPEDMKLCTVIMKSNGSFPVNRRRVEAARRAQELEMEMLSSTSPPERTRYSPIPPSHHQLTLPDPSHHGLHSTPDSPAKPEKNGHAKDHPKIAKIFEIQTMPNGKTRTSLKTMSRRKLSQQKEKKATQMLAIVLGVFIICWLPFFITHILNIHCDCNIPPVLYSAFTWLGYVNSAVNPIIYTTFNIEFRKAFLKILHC
Procedure, shortened: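 HEK293 cells stably expressing DRD2 were cultured 24 h at 37 C, then given Ro20-1724 (0.1 mM final) and compounds for 10 min at room temperature. NKH477 (200nM) was then added for 30 min. cAMP was read by HTRF.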

[17] = target: D(2) dopamine receptor (Homo sapiens) (UniProt P14416); assay: Dopamine D2 receptor (DRD2) small molecule antagonists, cell-based qHTS assay (AID 1963595; active means well fitted inhibition curve with a large enough effect in the signal ratio in the repeat runs, with a control signal flat; the % refers to the signal ratio)
Procedure, shortened: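 HEK293 cells stably expressing DRD2 were preincubated with 0.1 mM Ro20-1724, then with compound for 10 min at room temperature. Cells were stimulated with 200 nM NKH477 plus 12 nM quinpirole for 30 min, and cAMP was read by HTRF.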

[18] = target: Gonadotropin-releasing hormone receptor (Homo sapiens) (UniProt P30968); assay: Human gonadotropin-releasing hormone receptor (GnRHR) small molecule agonists, calcium flux assay in GnRHR-HEK293 cells (AID 1920063); further: nearly all actives have a fitted effect of over 35% in size
Sequence of Gonadotropin-releasing hormone receptor (Homo sapiens) (P30968 whole entry, looked up): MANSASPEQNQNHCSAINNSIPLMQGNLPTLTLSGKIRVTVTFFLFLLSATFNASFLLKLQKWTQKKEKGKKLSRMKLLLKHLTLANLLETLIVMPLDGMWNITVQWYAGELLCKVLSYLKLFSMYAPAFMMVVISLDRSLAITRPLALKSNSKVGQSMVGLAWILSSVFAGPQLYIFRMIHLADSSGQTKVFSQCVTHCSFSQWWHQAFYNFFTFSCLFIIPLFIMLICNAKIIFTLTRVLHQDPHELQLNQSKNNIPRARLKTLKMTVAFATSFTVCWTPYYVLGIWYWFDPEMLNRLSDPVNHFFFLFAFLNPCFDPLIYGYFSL
Procedure, shortened: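 Cells: HEK293 stably expressing human GnRHR. Steps: overnight (18 h) culture, 1 h calcium dye loading at 37 C, compound addition, kinetic fluorescence read at 480/540 nm. Each compound tested at 15 concentrations in triplicate.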

[19] = target: KiSS-1 receptor (Homo sapiens) (UniProt Q969F8); assay: Human kisspeptin (KISS1R) small molecule agonists, calcium flux assay in KISS1R-HEK293 cells (AID 1920064; active means well fitted curve in the direction sought with a large enough effect in the repeat runs; an effect the other way counts as inactive or inconclusive)
Sequence of KiSS-1 receptor (Homo sapiens) (Q969F8 whole entry, looked up): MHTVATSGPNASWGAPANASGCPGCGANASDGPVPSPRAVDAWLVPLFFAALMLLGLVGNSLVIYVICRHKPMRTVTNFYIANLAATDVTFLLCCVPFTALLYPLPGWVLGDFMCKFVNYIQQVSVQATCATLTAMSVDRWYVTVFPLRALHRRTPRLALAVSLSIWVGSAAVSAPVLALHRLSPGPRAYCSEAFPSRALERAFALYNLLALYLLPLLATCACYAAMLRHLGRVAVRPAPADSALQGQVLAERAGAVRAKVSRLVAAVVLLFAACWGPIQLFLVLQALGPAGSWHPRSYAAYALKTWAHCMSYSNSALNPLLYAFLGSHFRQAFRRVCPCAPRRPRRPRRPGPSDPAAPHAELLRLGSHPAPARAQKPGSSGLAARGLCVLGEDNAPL
Procedure, shortened: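 Cells plated and incubated 18 h; dye added, 1 h at 37 C; compounds in DMSO pinned in; signal read at 480/540 nm every second for 3 min. Each compound tested at 15 concentrations in triplicate.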

[20] = target: Muscarinic acetylcholine receptor M1 (Homo sapiens) (UniProt P11229); assay: Cholinergic receptor muscarinic 1 (CHRM1) small molecule agonists, cell-based qHTS assay (AID 1963589); further: nearly all actives have a fitted effect of over 35% in size
Procedure, shortened: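 Agonist-mode qHTS in CHO cells stably carrying human muscarinic M1. Intracellular calcium is tracked by fluorescence every second after compound transfer; each compound runs at 15 concentrations in three independent runs.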

Measured: Potency

COC(/C=C(\C)CCC=C(C)C)OC
not listed: [18] | [19] | [20]
inactive: all other assays above

Clc1nc2ccccc2s1
not listed: [15]
inactive: all other assays above

CC(CCC(=O)O)C(=O)O (stereo not given)
not listed: [12] | [18] | [19]
inactive: all other assays above

CCCCCCCCS(=O)(=O)Cl
not listed: [2] | [18] | [19]
inactive: all other assays above

CCCC(C)CO (stereo not given)
not listed: [17]
inactive: all other assays above

CCC(C)c1ccccc1 (stereo not given)
inactive: all assays above

O=C(c1ccccc1O)c1ccccc1O
not listed: [2] | [18] | [20]
inactive: all other assays above

CCCCCCCCCC/C=C/C#N
not listed: [15]
inactive: all other assays above
